Experiment [1] is described as follows: Natriuretic polypeptide receptor (hNpr1) antagonism - Pilot counterscreen GloSensor control cell line (AID 1347045; calls by dose curve; further: series mostly up to about 38 µM). In outline: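 Luminescence was read before and 20 min after adding 50 uM SNP, which stimulates soluble guanylyl cyclase. The HEK293 cells expressing the GloSensor cGMP sensor had been preloaded with 2% reagent for 2 h and treated with compound.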
Background: A counterscreen serves to expose hits that act by an unwanted route or on another target.

In experiment [2] the target is Atrial natriuretic peptide receptor 1 (Homo sapiens) (UniProt P16066). As to the kind of experiment: Natriuretic polypeptide receptor (hNpr1) antagonism - Pilot screen (AID 1347049; calls by dose curve;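 further: agonist-evoked cGMP luminescence read 20 min after hNppA addition; series mostly up to about 58 µM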). The method, boiled down: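 Readout is cGMP-driven firefly luciferase luminescence in HEK293 cells carrying hNpr1 and a PDE5-domain GloSensor, read before and 20 min after 0.1 nM hNppA stimulation. Cells had 2% substrate reagent for 2 h and test compound for 30 min.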
Chain of Atrial natriuretic peptide receptor 1 (Homo sapiens) (P16066 whole entry, looked up): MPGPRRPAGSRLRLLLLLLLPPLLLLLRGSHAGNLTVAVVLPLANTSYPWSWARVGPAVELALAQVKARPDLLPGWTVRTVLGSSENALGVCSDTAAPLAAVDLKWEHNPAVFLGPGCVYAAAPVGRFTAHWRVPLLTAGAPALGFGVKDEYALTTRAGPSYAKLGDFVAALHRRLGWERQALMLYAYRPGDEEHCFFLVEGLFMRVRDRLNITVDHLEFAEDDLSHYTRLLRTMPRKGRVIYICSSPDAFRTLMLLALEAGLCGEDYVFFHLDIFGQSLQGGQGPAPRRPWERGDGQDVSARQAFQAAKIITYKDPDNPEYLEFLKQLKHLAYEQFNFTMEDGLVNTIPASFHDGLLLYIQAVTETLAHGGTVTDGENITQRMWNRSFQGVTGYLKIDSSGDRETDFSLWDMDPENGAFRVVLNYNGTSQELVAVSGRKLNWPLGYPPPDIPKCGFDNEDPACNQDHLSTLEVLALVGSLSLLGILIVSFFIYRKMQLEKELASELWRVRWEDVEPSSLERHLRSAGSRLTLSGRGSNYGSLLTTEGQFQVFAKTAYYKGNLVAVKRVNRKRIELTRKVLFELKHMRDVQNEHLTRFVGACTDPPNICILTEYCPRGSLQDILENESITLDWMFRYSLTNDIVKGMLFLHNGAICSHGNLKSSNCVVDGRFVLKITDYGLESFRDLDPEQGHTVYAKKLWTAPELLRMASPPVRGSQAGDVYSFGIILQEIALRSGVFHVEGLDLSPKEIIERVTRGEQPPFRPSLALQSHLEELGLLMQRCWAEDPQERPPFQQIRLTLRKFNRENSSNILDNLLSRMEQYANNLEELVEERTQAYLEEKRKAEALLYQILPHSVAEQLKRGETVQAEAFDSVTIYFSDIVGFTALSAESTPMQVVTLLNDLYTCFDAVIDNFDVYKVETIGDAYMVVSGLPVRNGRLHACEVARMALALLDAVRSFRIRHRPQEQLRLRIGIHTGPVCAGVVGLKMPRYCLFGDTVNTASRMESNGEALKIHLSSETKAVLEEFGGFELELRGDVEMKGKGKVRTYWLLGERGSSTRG

The target in experiment [3] is Atrial natriuretic peptide receptor 2 (Homo sapiens) (UniProt P20594). As to the kind of experiment: Natriuretic polypeptide receptor (hNpr2) antagonism - Pilot subtype selectivity assay (AID 1347050; calls by dose curve). The method, boiled down: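 Pilot selectivity screen against hNpr2: HEK293 cGMP-sensor cells are treated with LOPAC1280 compounds, then with hNppC peptide at 1 nM final. The cGMP-driven luminescence change over 20 min at room temperature is the read-out.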
Chain of Atrial natriuretic peptide receptor 2 (Homo sapiens) (P20594 whole entry, looked up): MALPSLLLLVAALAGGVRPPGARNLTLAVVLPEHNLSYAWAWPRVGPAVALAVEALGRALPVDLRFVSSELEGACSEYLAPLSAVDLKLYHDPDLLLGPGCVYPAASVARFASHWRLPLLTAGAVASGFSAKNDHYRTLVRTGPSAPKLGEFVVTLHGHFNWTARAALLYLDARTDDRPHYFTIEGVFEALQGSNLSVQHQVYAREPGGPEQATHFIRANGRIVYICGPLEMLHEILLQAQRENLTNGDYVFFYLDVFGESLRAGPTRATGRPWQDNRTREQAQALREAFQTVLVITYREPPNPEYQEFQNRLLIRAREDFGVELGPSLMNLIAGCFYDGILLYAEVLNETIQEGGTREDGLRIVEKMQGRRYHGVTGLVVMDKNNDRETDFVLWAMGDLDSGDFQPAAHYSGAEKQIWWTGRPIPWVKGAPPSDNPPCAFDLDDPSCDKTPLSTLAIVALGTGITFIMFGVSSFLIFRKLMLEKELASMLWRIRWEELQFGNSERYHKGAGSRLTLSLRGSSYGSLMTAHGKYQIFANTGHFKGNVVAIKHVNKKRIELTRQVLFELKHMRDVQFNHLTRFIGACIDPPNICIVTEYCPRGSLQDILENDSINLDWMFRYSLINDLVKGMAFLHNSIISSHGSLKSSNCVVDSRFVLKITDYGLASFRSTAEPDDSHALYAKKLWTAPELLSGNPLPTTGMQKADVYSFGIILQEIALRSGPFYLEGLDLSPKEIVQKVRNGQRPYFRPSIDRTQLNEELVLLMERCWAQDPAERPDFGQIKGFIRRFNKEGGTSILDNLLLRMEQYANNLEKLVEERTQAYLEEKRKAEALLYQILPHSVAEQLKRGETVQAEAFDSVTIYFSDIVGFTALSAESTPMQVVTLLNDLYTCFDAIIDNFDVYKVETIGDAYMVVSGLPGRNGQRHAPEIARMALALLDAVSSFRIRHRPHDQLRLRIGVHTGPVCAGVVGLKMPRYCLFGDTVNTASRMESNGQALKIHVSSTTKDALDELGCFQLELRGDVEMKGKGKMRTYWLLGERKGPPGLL

A short description of experiment [4]: P-glycoprotein substrates identified in KB-3-1 adenocarcinoma cell line, qHTS therapeutic library screen (AID 1346986). Further: nearly all actives have a fitted effect of over 60% in size.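 Further: potency means the concentration at half of the fitted maximal effect; potency is for cytotoxicity meaning loss of cell viability.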 In outline:
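Cells seeded 500/well in DMEM/10% FCS; compounds pinned in dose-response; 72 h incubation; CellTiter-Glo added, 5 min, luminescence. KB-8-5-11 run ±tariquidar to test reversal of P-gp resistance.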
In general terms: qHTS replaces the single test concentration by a dilution series.

A short description of experiment [5]: P-glycoprotein substrates identified in KB-8-5-11 adenocarcinoma cell line, qHTS therapeutic library screen (AID 1346987). Further: nearly all actives have a fitted effect of over 65% in size. Further: potency means the concentration at half of the fitted maximal effect. The method, boiled down: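 Steps: plate 500 KB-8-5-11 cells/well in DMEM + 10% FCS (colchicine removed); pin compounds in dose-response; incubate 72 h, 37 degree C, 5% CO2; add CellTiter-Glo, 5 min; read luminescence.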

Each structure is given as a SMILES string. Inconclusive results are not listed. The source made the active and inactive calls. Unless noted, the call rests on the fitted dose curve; in most records, active means well fitted curve in the direction sought with a large enough effect; inconclusive means small, poorly fitted or top-dose-only effect, or another doubt; inactive means no such curve, though single readings can be large; an effect the other way counts as inactive or inconclusive.

Take `CC(C)[C@@]1(NC(=O)[C@@H]2C[C@@H]3c4cccc5[nH]cc(c45)C[C@H]3N(C)C2)O[C@@]2(O)[C@@H]3CCCN3C(=O)[C@H](Cc3ccccc3)N2C1=O`: the Potency entry in experiment [1], in experiment [2] and in experiment [3] was “inactive” in each case.
Regarding `C=CCN(C1=NCCN1)c1c(Cl)cccc1Cl`, the Potency entry in experiment [1], in experiment [2] and in experiment [3] was “inactive” throughout.
As to `COC1=CC(=O)O[C@@H](/C=C/c2ccccc2)C1`, the Potency entry in experiment [4] and in experiment [5] was “inactive” in each case.
With `CCN1CC2(COC)C3[C@@H](OC)C4C1C3(C1C[C@]3(O)[C@H](OC(=O)c5ccccc5)C1[C@]4(OC(C)=O)[C@@H](O)[C@@H]3OC)[C@H](OC)C[C@H]2O` (some centres undefined), the Potency result in experiment [4] and in experiment [5] was “inactive” throughout.
With `CC12CCC3C(CCC4(O)CC(O)CCC34C=O)C1(O)CCC2C1=CC(=O)OC1` (centres undefined), the Potency in experiment [5] is 0.651 µM (active).
Same read-out and setting: with `CC1C/C=C/C(O)C(O)CC/C=C/c2cc(O)cc(O)c2C(=O)O1` (centres undefined) the entry was “inactive”; with `CN1[C@H]2C[C@H](OC(=O)[C@H](CO)c3ccccc3)C[C@@H]1[C@@H](O)C2`, “inactive”.
In the case of `CC1=C2C(=O)C3[C@@H](CC=C4C[C@@H](O)CC[C@@]43C)[C@@H]2CC[C@]12O[C@@H]1C[C@H](C)CN[C@H]1[C@H]2C` (some centres undefined), the Potency entry in experiment [4] and in experiment [5] was “inactive” each time.
For `COc1ccc2c(c1)/C(=C/c1cnc[nH]1)C(=O)N2`, the Potency was 7.31 µM (active) in experiment [4] and 5.17 µM (active) in experiment [5]. The Potency entry in experiment [1], in experiment [2] and in experiment [3] was “inactive” each time.
`C[C@]12CC[C@@H](O)C[C@H]1CC[C@@H]1[C@@H]2CC[C@]2(C)C(=O)CC[C@@H]12`: the Potency entry in experiment [4] and in experiment [5] was “inactive” each time.
On to `CCc1c(C(=O)C(N)=O)c2c(OCC(=O)OC)cccc2n1Cc1ccccc1`, for which the Potency result in experiment [4] and in experiment [5] was “inactive” in each case.
With `CC(=O)OC12C(O)C(C)C3(O)C4C=C(C)C(=O)C4CC(CO)=CC3C1C2(C)C` (centres undefined), the Potency result in experiment [4] and in experiment [5] was “inactive” throughout.
For `CC1=CC2/C=C(\C)CCC(O)C3OC(C)(C)OC3CC(=O)OC23C(=O)NC(CC(C)C)C3C1C` (centres undefined), the Potency entry in experiment [4] and in experiment [5] was “inactive” in each case.
Take `Cc1c(Cl)cccc1S(=O)(=O)Nc1nc(CC(=O)N2CCN(C)CC2)cs1`: the Potency entry in experiment [4] and in experiment [5] was “inactive” throughout.
Turning to `COCC1OC(=O)c2coc3c2C1(C)C1=C(C3=O)C2CCC(=O)C2(C)CC1O` (centres undefined), the Potency result in experiment [4] and in experiment [5] was “inactive” each time.
Consider `COC(=O)C1(C)CCC(O)C2(C)c3cc(O)c(C(C)C)cc3C(O)C(OC(C)=O)C12` (centres undefined), for which the Potency result in experiment [4] and in experiment [5] was “inactive” each time.
Regarding `CN1C(=O)N(c2ccc(C#N)c(C(F)(F)F)c2)C(=O)[C@]1(CO)c1ccccc1`, the Potency result in experiment [4] and in experiment [5] was “inactive” each time.
With `C=C(C)[C@H]1O[C@H]2CC[C@@]3(C)[C@@](O)(CC[C@H]4[C@@H]5OC(C)(C)[C@H]6C[C@@H]7C(=C)Cc8c(Cl)cc9[nH]c(c5c9c8[C@@]76O)[C@@]43C)[C@]23O[C@@H]3[C@H]1O`, the Potency entry in experiment [4] and in experiment [5] was “inactive” in each case.
Consider `C1=C2CCCN[C@H]2[C@@H]2C[C@H]1[C@H]1CCCCN1C2`, for which the Potency result in experiment [4] and in experiment [5] was “inactive” each time.
For the compound `CCC(C)(C#N)O[C@@H]1O[C@H](CO)[C@@H](O)[C@H](O)[C@H]1O` (some centres undefined), the Potency result in experiment [4] and in experiment [5] was “inactive” throughout.
On to `COc1cc(C(=O)O[C@H]2[C@@H]3C=CO[C@@H](O[C@@H]4O[C@H](CO)[C@@H](O)[C@H](O)[C@H]4O)[C@@H]3[C@@]3(CO)O[C@@H]23)ccc1O`, for which the Potency result in experiment [4] and in experiment [5] was “inactive” in each case.
Regarding `C/C=C(\C)C(=O)O[C@H]1[C@H](OC(C)=O)[C@]2(CO)[C@H](O)[C@H](O)[C@]3(C)C(=CCC4[C@@]5(C)CC[C@H](O[C@@H]6O[C@H](C(=O)O)[C@@H](O)[C@H](O[C@@H]7OC[C@H](O)[C@H](O[C@@H]8OC[C@H](O)[C@H](O)[C@H]8O)[C@H]7O)[C@H]6O[C@@H]6O[C@H](CO)[C@@H](O)[C@H](O)[C@H]6O)C(C)(C)C5CC[C@]43C)[C@@H]2CC1(C)C` (some centres undefined), the outcome in experiment [4] and in experiment [5] was “inactive [at 9.29 µM]” throughout.
In the case of `CN1[C@@H]2CC[C@H]1CC(OC(=O)C1C=Nc3ccccc31)C2` (some centres undefined), in experiment [5], the Potency entry is “inactive”.
Take `COC1=CC(=O)O[C@@H](CCc2ccccc2)C1`: the Potency entry in experiment [4] and in experiment [5] was “inactive” throughout.
As for `COC(=O)C12C(=O)C(C)(O)C(=O)C1(C)C(C)=CC1C34CCC(OC3=O)C(C)(CO)C4CCC12C` (centres undefined), the Potency entry in experiment [4] and in experiment [5] was “inactive” each time.
`C[C@@]1(C(=O)O)CC[C@]2(C)CC[C@]3(C)C4=CC(=O)c5cc(O)c(O)cc5[C@]4(C)CC[C@@]3(C)[C@@H]2C1`: the Potency entry in experiment [4] and in experiment [5] was “inactive” each time.
In the case of `C/C(O)=C(\C#N)C(=O)Nc1cc(Br)ccc1Br`, the Potency entry in experiment [4], in experiment [5], in experiment [1], in experiment [2] and in experiment [3] was “inactive” in each case.
Consider `C=C[C@H]1[C@H](O[C@@H]2O[C@H](CO)[C@@H](O)[C@H](O)[C@H]2O)OC=C2C(=O)OCC[C@H]21`, for which the Potency entry in experiment [4] and in experiment [5] was “inactive” throughout.
With `C[C@H]1C(=O)O[C@H]2[C@H](O)[C@]34C5OC(=O)[C@]3(O[C@@H]3OC(=O)[C@H](O)C34[C@H](C(C)(C)C)[C@H]5O)C12O` (some centres undefined), the Potency result in experiment [4] and in experiment [5] was “inactive” each time.
Regarding `CCN1C[C@]2(COC(=O)c3ccccc3N3C(=O)C[C@H](C)C3=O)CC[C@H](OC)[C@@]34[C@@H]5C[C@H]6[C@H](OC)[C@@H]5[C@](O)(C[C@@H]6OC)[C@](O)([C@@H](OC)[C@H]23)[C@@H]14`, the Potency result in experiment [4] and in experiment [5] was “inactive” in each case.
As to `CCN(CC)C(=O)/C(Cl)=C(\C)OP(=O)(OC)OC`, the Potency entry in experiment [5] was “inactive”.
Turning to `COc1cc(C)[nH]c(=O)c1CNC(=O)c1c(C)n([C@H](C)C2CCOCC2)c2ccccc12`, the Potency entry in experiment [4] and in experiment [5] was “inactive” each time.
As for `COC1CC(O[C@H]2CC[C@@]3(C)C(=CCC4C3C(O)[C@@H](O)[C@]3(C)[C@@H](C(C)=O)CC[C@]43O)C2)OC(C)C1OC1CC(OC)C(OC2OC(C)C(O)C(O)C2O)C(C)O1` (some centres undefined), the outcome in experiment [4] and in experiment [5] was “inactive [at 9.29 µM]” in each case.

For the origin of these results see PubChem BioAssay (NCATS).
